Experimental findings from PubChem BioAssay (NCI) are described below.

This is part of a sample that, as a whole, favours compounds with a hit. Of some 83,000 tested, about 20% had one in any assay.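 Percent growth is the endpoint: 0 to 100 indicates growth inhibition (40 means 60% inhibition), 0 means no net growth, and negative values indicate cell death.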 Unmarked numbers belong to inactive results. Activity calls are given as the source filed them.

For the assay, the system named is HCC-2998 colon. Description: NCI-60 one-dose screen, 48 h (100 = growth as untreated, 0 = no growth, -100 = all killed). To be noted: 10 µM unless noted. As to the method:
Growth inhibition of the HCC-2998 human tumor cell line is measured as a screen for anti-cancer activity. Cells are grown in 96 well plates and exposed to the test compound for 48 hours. Compounds are tested at a single concentration, which is 10^-5 M for most compounds. The reported endpoint is percent growth (GI% or GIPRCNT), where numbers from 0 - 100% represent growth inhibition, and numbers from -100% - 0 represent cell death. For example, a value of 40 represents 60% growth inhibition. A value of 0 means no net growth occurred over the course of the experiment. A value of -40 indicates 40% of cells at the beginning of the experiment died by the end of the experiment. A value of -100 means all cells are dead at the end of the experiment.
NCI-60 Human Tumor Cell Lines Screen was performed using the standard one-dose NCI protocol, which is described in more detail at https://dtp.cancer.gov/discovery_development/nci-60/default.htm.
Compounds with GIPRCNT values below 10 were considered active. Activity score was based on GIPRCNT using the following formula: […]
Score is 0 for GIPRCNT values of 100 or above, 50 for GIPRCNT values of 0, and 100 for GIPRCNT values of -100.
Consider `O=C(Nc1ccc(Cl)cc1)Nc1ccccc1CNc1nc(Nc2ccc(OCCN3CCCC3)cc2)ncc1Cl`, for which the growth is -21.1% (active). As to `O=C(CNC(=O)c1cccc2ccccc12)Nc1ccccc1Oc1ccc(O)cc1`, the growth is 55.6% [5 µM]. Take `Cc1ncc(C(=O)Nc2ccc(CN3CCN(C)CC3)c(C(F)(F)F)c2)cc1C#Cc1cncc2ncccc12`: the growth was 74.5%. The value for `c1ccc(-c2oc(-c3ccccc3)c3ccccc23)cc1` was 107%; that for `NC(=O)c1cc(Br)cc(Br)c1NS(=O)(=O)c1ccccc1` was 106%; that for `O=C1c2cccc3c([N+](=O)[O-])ccc(c23)C(=O)N1CCCCl` was -91.9% [100 µM] (active).

For `Cc1cccc2nnc(-c3ccccc3)n12`, the growth was 102%.

Take `CCOc1cc(/C=C/C(=O)C(C(=O)/C=C/c2ccc(OC(=O)CNc3nc4ccccc4[nH]3)c(OCC)c2)C(=O)CNc2nc3ccccc3[nH]2)ccc1OC(=O)CNc1nc2ccccc2[nH]1`: the growth is -41.5% (active). For the compound `N/C(=N\C(N)=N\c1nc2ccccc2s1)c1ccnc(Cl)c1`, the growth is 62.7%. As to `Cc1ccc(C2=NNC(c3sc(Cl)nc3Cl)C2)cc1` (stereo not given), the growth is 92.8%.

Regarding `CC(C)OP(=O)(OC(C)C)c1ncc(-c2ccc(C(F)(F)F)cc2)c(NC2CCCCCC2)n1`, the growth is -87.6% [33.3 µM] (active).

Consider `Nc1nc(Nc2ccccc2SSc2ccccc2Nc2nc(N)nc(-c3ccc(I)cc3)n2)nc(-c2ccc(I)cc2)n1`, for which the growth is 105%. With `Nc1nc2c(c(=O)[nH]1)C1(C(=O)Nc3ccccc31)c1c(nc(N)[nH]c1=O)N2`, the growth is 114%.

Turning to `FCc1ncc(-c2ccc(C(F)(F)F)cc2)c(NC2CCCCCC2)n1`, the growth was 13.4% [100 µM]. The value for `CCOC(=O)C1=CCC(n2cc(C)c(=O)[nH]c2=O)O1` (stereo not given) was 110%; that for `CCCCCCCCCCCCCCCCNC(=O)Nc1ccc2ccccc2c1` was 109%. With `COc1ccc(-c2cc(-c3cccnc3)nc(S(=O)(=O)CC(=O)Nc3ccc(C)cc3)c2C#N)cc1OC`, the growth is 91.9%.

In the case of `O=[N+]([O-])c1cc([N+](=O)[O-])c(N2CCCC2)cc1NN=C(c1ccc(O)cc1)c1ccc(O)cc1`, the growth is 4.45% (active). The value for `Cc1cc(=O)[nH]c(/C(=N/Nc2ccccc2)C(=O)c2ccc(Cl)cc2)n1` was 109%. Next, `C[C@H]1O[C@@H](O[C@H]2[C@@H](O)C[C@H](O[C@H]3[C@@H](O)C[C@H](O[C@H]4CC[C@]5(C)C6CC[C@]7(C)[C@@H](C8=CC(=O)OC8)CC[C@]7(O)C6CC[C@@H]5C4)O[C@@H]3C)O[C@@H]2C)C[C@H](O)[C@@H]1O` (stereo not given in full): -90.8% (active); `O=C1CSC(c2ccccc2O)N1c1nnc(Cn2ccnc2)o1` (stereo not given): 67.1%; `COc1ccc2c3c(ccc2c1)C(=O)/C(=C\O)CC3`: 104%. The value for `CCN(CC)CCOCC[C@H]1CC[C@H]2[C@@H]3[C@H](C)Cc4cc(OS(N)(=O)=O)ccc4[C@H]3CC[C@]12C` was -92.7% (active). Turning to `O=C(NCCCl)NCCN1c2nc3ccccc3cc2Sc2cc3ccccc3nc21`, the growth is 35.1%. The value for `CCCCN1c2nc3ccccc3cc2Sc2cc3ccccc3nc21` was 86.5%. The value for `CC(C)N(Cc1ccccc1)c1c(S)ssc1=S` was 24.8%. Next, `C1CCC(C(CC2CCCCN2)C2CCCCC2)CC1` (stereo not given): -90.6% (active); `COc1cc(/C=C/C(=O)C(C(=O)/C=C/c2ccc(OC(=O)CCNC34CC5CC(CC(C5)C3)C4)c(OC)c2)C(=O)CCNC23CC4CC(CC(C4)C2)C3)ccc1OC(=O)CCNC12CC3CC(CC(C3)C1)C2` (stereo not given): -48% (active); `COc1cc(C(=O)/C=C/c2cccc(Nc3ccnc4cc(Cl)ccc34)c2)cc(OC)c1OC`: 40.1%. In the case of `O=C(CSc1nnc(-c2cc(-c3ccccc3)nc3ccccc23)o1)c1ccc(Br)cc1`, the growth was 113%. On to `CC(C)Sc1nc(-c2ccc(Br)cc2)c(C#N)c(N2CCCCC2)n1`, for which the growth was 121%. The value for `Nc1nc(NC2CC2)c2ncn(C3C=CC(CO)C3)c2n1` (stereo not given) was 103%; that for `O=C1/C(=C/c2ccc(F)cc2)Cc2ccccc21` was 89.9%; that for `COc1ccc(C(=O)COc2cccc(/C=C3\COc4ccc5ccccc5c4C3=O)c2)cc1` was 63.9%.

For the compound `CN1CCN(c2nc3scc(-c4ccccc4)c3c(=O)[nH]2)CC1`, the growth is 99.5%.

Turning to `COc1cc(/C=C/C(=O)c2c(C)n([O-])c3ccccc3[n+]2=O)cc(OC)c1OC`, the growth was 60.5%. For `CCCCCCCCCCCCC1CCCC(C)C1` (stereo not given), the growth was 97.7%.

Take `COc1ccc(-c2ccc(O)c(C(=O)/C=C/c3cc(OC)c(OC)c(OC)c3)c2)cc1`: the growth is 100%.

As to `C(=C1c2ccccc2-c2ccccc21)c1ccncc1`, the growth was 66.6%.

As for `CCOC(=O)CNC(=O)C1(NC(=O)CNC(=O)OCc2ccccc2)CCCC1`, the growth is 105%.
